Assay outcomes from PubChem BioAssay.
Compounds with a hit are over-represented: about 5% of the library has one in this group of screens.
SENP7 block: inhibitors of human SENP7 protease; Q9BQF6; recombinant SENP7, Z-RLRGG-aminoluciferin luminescence, 40 min; inhibition, % at 5 µM; 330,000 compounds, 1.5% hits;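 active means inhibition above about 50% at the single test dose, limit read from the data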
SENP8 block-1: inhibitors of human SENP8 protease; inhibition, % at 10 µM; 330,000 compounds, 1.2% hits; AID 2540; purified SENP8, Z-RLRGG-aminoluciferin cleavage, luminescence; in the data active means inhibition above about 50%
SENP6 block: blocks the human protease SENP6; Q9GZR1; Recombinant SENP6 catalytic domain, aminoluciferin luminescence; inhibition, % at 10 µM; 330,000 compounds, 1.8% hits; AID 2599;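 active means inhibition above about 50% at the single tested dose, limit read from the data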
SENP8 block-2: SENP8 (human) protease inhibition; inhibition, % at 20 µM; AID 602440; Q96LD8; recombinant SENP8, Nedd8 substrate fluorescence; 360,000 compounds, 0.64% hits; in the data active means inhibition mostly above about 40%, no sharp cut-off; inactive means mostly below about 27%
EBI2 block: antagonists of human EBI2 receptor; EBI2 beta-arrestin recruitment, luminescence, 7a,25-OHC stimulated; AID 651636; inhibition, % at 5 µM; 360,000 compounds, 0.81% hits; P32249; in the data active means inhibition above about 38%;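 further: enzyme fragment complementation signal reports receptor beta-arrestin coupling in cells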
AHR act: activators of human aryl hydrocarbon receptor; P35869; AID 2796; AHR-responsive luciferase reporter cells, luminescence; 320,000 compounds, 2.5% hits; activation, % at 5 µM; in the data active means activation above about 47%
AHR act confirm: human AHR activation, confirmation; activation, % at 9 µM; shares compounds with AHR act; 2,300 compounds, 87% hits; human cells, AHR-responsive luciferase reporter, luminescence; in the data active means activation above about 49%;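 further: HepG2 hepatoma cells carrying a DRE-driven firefly luciferase reporter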
PXR counter: counter-screen for AHR activators: human PXR activators. shares compounds with AHR act. cell-based PXR reporter, luciferase luminescence. activation, % at 11.6 µM. 2,300 compounds, 88% hits. AID 434939; in the data active means activation above about 11%;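 further: human hepatoma DPX-2 cells expressing full-length human PXR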
Hits are given with their value; 0 = inactive; - = no result given.

SMILES	SENP7 block	SENP8 block-1	SENP6 block	SENP8 block-2	EBI2 block	AHR act	AHR act confirm	PXR counter
COc1nc(Nc2ccc3c(c2)OCO3)nc(OC)n1	0	0	0	0	0	119	109	18
C#CCOC(=O)Nc1cc(C)n(-c2ccccc2)n1	0	0	0	0	0	0	-	-
Cc1c(Br)cccc1NC(=O)C1(C)CCN1C(C)C (stereo unspecified)	-	-	-	0	0	-	-	-
Cc1ccc2nc(-c3cccnc3)oc2c1	0	0	0	0	0	89	106	31
O=C(NCc1ccccc1Cl)C1CCC(=O)N(CCCN2CCCC2=O)C1 (stereo unspecified)	0	0	0	0	0	0	-	-
COc1cccc(Nc2nc(-c3cccs3)nc3ccccc23)c1	0	0	0	0	0	88	0	68
Cc1ccc(C(=O)OC/C(O)=C(\C#N)c2nc3ccccc3[nH]2)cc1S(=O)(=O)N1CCOCC1	0	0	0	0	0	0	-	-
Cc1ccc2[nH]c(=O)c(-c3nc4cc(C)ccn4c3NCc3ccco3)cc2c1	0	0	0	0	0	88	75	39
Cc1ccc2nc(Nc3nc(C)cc(C(F)(F)F)n3)nc(C)c2c1	0	0	0	0	0	98	95	131
Cc1ccc(C(=O)N/C(=C/c2ccc(-c3cccc([N+](=O)[O-])c3)o2)C(=O)NC(C)(C)C)cc1	0	0	0	0	0	0	-	-
Cc1nc(SCC(=O)N(C)Cc2ccco2)c2c(C)c(C)sc2n1	0	0	0	0	0	92	55	182
Cc1nnc2c(-c3ccccc3)nc3ccccc3n12	0	0	0	0	0	89	109	13
C/C(=N\NS(=O)(=O)c1ccc(C(C)(C)C)cc1)c1ccccc1	0	0	0	0	0	0	-	-
COc1ccccc1-n1cc(-c2ccc(C)cc2)[nH]c1=S	0	0	0	0	0	109	87	97
O=C(Nc1nc2ccc(Cl)cc2s1)C1CC1	0	0	0	0	0	114	77	19
N#CC(C#N)=C1C=CC=CN1/C(=C\c1ccco1)C(=O)c1ccc(Cl)cc1	-	-	-	0	74	178	133	51
CCOC(=O)C1CCCN(C(=O)CN2C(=O)NC(C)(c3ccc4ccccc4c3)C2=O)C1 (stereo unspecified)	0	0	0	0	0	0	-	-
Cc1cccc2sc(NC(=O)C3CC3)nc12	0	0	0	0	0	-	-	-
COc1ccccc1OP(=O)(O)Oc1ccccc1OC	0	0	0	0	0	0	-	-
COc1ccccc1OCC(=O)N/N=C1/SCC(=O)N1Cc1ccccc1	0	0	0	0	0	0	-	-
CC(=O)N1C[C@H]2CON(C)[C@H]2C[C@H]1c1ccc(-c2ccccc2)cc1	-	-	-	0	0	-	-	-
CC(C)(C)OC(=O)N1CCc2onc(-c3ccccc3[N+](=O)[O-])c2C1=O	-	-	-	0	0	-	-	-
CS(=O)(=O)N(CC(=O)N1CCCC1)c1cc(C(F)(F)F)ccc1Cl	0	0	0	0	0	0	-	-
COc1ccccc1NC(=O)c1cc(=O)[nH]c2ccccc12	0	0	0	0	0	80	92	16
CNC(=O)c1[nH]cnc1C(=O)Nc1ccc(OC)cc1	0	0	0	0	0	126	124	27
SMILES	SENP7 block	SENP8 block-1	SENP6 block	SENP8 block-2	EBI2 block	AHR act	AHR act confirm	PXR counter
CCc1ccccc1S(=O)(=O)Cc1ccc(C(=O)N2CCN(c3ccccn3)CC2)o1	0	0	0	0	0	84	65	107
COc1ccc(-c2coc3cc(OC)cc(OC)c3c2=O)cc1	0	0	0	0	0	93	132	26
CCOc1ccc(N/C(=C(/C(Cl)=C(Cl)Cl)[N+](=O)[O-])n2cncn2)cc1	0	0	0	-	-	0	-	-
Cc1nc(SCc2nc3c(F)cccc3[nH]2)c2oc3ccccc3c2n1	0	0	0	0	0	80.3	80.2	39.9
Cc1cc(C(=O)Nc2cc(C(F)(F)F)ccc2N2CCOCC2)no1	0	0	0	0	0	0	-	-
CCOc1ccccc1C(=O)Nc1nnc(Cc2ccc(OC)c(OC)c2)s1	0	0	0	0	0	0	-	-
Cc1csc(NC(=O)c2ccc3c(=O)n4c(nc3c2)CCCCC4)n1	0	0	0	0	0	0	-	-
Cc1ccc(C(=O)Nc2cccnc2)cc1S(=O)(=O)N1CCOCC1	0	0	0	0	0	0	-	-
O=C(Nc1ccon1)c1cnc2sccn2c1=O	0	0	0	0	0	139	107	-
COc1ccc(-c2ccc3oc(-c4ccsc4)c(-c4ccc(Br)nc4)c3c2)cc1	0	0	0	-	-	102	97	26
COc1c(C(=O)Nc2nccs2)ccc2ccccc12	0	0	0	0	0	84	149	27
Cc1cc(NCCN2CCOCC2)n2c(nc3ccccc32)c1C#N	0	0	0	0	0	0	-	-
COCCCNC(=O)c1ccccc1Oc1ccccc1	0	0	0	0	0	0	-	-
Brc1ccc(-c2csc(Nc3nc(-c4ccc(Br)cc4)cs3)n2)cc1	0	0	0	0	0	85	116	17
Cc1cccc(Nc2ncnc3ccc(Br)cc23)c1	0	0	0	0	0	101	72	30
COc1cccc(Nc2nc(C)cc(C)c2C#N)c1	0	0	0	0	0	79.2	63.4	31.5
c1cc(-c2cccs2)nc(-c2cccs2)c1	0	0	0	0	0	96	84	16
COc1ccc2oc(-c3ccncc3)cc(=O)c2c1	-	-	-	0	0	-	-	-
CC(=O)Nc1ccc(NC(=O)C2CC(=O)N(c3ccc(Cl)cc3)C2)cc1 (stereo unspecified)	0	0	0	0	0	0	-	-
COc1ccc(NC(=O)C2(S(=O)(=O)c3ccc(C)cc3)CC2)cc1OC	0	0	0	0	0	0	-	-
Cc1c(C)n(O)c2ccc3nonc3c12	0	0	0	0	0	0	-	-
Brc1ccc(-c2csc(-c3ccncc3)n2)cc1	0	0	0	0	0	101	102	11
Cc1csc(=O)n1CC(=O)OCC(=O)Nc1ccc(F)c(F)c1F	-	-	-	0	0	-	-	-
C[C@H]1CN([C@@H](C)CO)C(=O)CCCn2nncc2CO[C@H]1CN(C)S(=O)(=O)c1ccc(C#N)cc1	-	-	-	0	0	-	-	-
Cc1ccc2c(C(=O)CNc3nncs3)c(C)[nH]c2c1	0	0	0	0	0	106	0	17
O=C(NC1CCCC1)C(c1ccccn1)N(C(=O)c1csnn1)c1ccccc1Br (stereo unspecified)	0	0	0	0	0	0	-	-
C=CCOC(=O)Nc1nc(CCNC(=O)OCc2ccccc2)c(C(=O)OC)s1	-	-	-	0	0	-	-	-
